# Reference: the supplement of paper PMC6411743
# ± gives the standard deviation of the averaged measurements. The full data set covers some 6,200 targets. This sample favours those with the largest changes.
# Compound: Nc1ncnc2c1ncn2[C@@H]1O[C@H](COP(=O)(O)OP(=O)(O)NP(=O)(O)O)[C@@H](O)[C@H]1O [adenylyl imidodiphosphate]
# Experiment: NP40-soluble protein abundance relative to vehicle (solubility fold change) (ratio); higher = more soluble protein in presence of AMP-PNP
# How it was run: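 Crude Jurkat lysate, prepared by Dounce homogenisation, was exposed to eight concentrations from 0.1 to 10 mM for 10 min at room temperature and then 3 min at 37 °C. Solubilisation used 0.8% NP40 with benzonase for 60 min at 4 °C, followed by ultracentrifugation and TMT labelling of the supernatant for LC-MS/MS. After vsn normalisation of intensities, each value is the fold change against the detergent-processed vehicle within each replicate, across three independent experiments.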
# Chain of UniProt Q9UIF9 (Q9UIF9 whole entry, one chain of several): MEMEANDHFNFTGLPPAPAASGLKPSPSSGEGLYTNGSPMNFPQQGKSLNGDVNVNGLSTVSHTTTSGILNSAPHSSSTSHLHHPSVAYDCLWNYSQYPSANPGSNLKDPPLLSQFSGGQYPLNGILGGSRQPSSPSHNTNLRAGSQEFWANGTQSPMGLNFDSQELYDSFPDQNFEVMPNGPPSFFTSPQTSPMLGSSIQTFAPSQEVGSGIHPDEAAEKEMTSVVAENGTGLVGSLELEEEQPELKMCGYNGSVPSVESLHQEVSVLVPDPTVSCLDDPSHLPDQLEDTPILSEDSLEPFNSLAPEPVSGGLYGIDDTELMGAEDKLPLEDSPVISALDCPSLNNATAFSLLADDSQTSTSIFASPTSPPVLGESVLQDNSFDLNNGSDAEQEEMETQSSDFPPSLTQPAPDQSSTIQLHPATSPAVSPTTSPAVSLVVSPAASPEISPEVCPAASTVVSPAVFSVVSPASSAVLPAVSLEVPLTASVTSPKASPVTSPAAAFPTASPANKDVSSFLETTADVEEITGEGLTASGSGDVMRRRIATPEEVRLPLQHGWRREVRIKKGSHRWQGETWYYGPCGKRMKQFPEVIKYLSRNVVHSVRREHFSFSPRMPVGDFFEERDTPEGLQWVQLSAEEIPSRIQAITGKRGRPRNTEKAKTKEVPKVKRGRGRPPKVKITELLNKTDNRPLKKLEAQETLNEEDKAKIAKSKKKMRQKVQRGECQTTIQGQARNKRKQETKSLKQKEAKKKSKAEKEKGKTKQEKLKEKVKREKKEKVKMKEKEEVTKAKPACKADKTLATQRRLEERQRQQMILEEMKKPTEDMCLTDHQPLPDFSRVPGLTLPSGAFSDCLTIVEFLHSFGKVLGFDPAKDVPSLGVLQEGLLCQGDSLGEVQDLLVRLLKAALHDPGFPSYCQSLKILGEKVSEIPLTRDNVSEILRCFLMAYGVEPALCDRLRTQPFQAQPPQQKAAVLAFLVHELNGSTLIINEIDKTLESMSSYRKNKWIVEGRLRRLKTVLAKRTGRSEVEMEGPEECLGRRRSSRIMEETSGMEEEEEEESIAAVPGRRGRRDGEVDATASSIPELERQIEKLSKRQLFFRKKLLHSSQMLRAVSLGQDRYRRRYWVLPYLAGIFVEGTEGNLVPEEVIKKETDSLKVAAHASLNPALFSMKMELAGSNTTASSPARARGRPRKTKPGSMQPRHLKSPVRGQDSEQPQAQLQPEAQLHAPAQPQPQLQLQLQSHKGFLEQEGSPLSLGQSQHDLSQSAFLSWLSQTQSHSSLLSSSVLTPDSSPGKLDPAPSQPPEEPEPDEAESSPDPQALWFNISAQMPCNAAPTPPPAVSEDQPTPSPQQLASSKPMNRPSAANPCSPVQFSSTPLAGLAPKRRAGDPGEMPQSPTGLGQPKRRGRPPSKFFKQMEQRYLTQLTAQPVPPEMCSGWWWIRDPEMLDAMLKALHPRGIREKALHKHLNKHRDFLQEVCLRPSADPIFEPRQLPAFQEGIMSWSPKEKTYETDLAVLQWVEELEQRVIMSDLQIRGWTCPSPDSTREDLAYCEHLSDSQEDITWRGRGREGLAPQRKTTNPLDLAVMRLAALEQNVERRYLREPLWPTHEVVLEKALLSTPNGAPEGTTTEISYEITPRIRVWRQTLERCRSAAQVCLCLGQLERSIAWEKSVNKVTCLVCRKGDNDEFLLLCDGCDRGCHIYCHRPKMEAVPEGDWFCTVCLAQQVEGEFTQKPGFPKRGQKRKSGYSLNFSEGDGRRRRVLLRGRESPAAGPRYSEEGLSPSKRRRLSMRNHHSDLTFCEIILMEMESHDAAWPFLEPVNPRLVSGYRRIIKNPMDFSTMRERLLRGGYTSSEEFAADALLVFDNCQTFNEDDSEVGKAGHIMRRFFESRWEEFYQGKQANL
# Chain of UniProt P34949 (P34949 whole entry, one chain of several): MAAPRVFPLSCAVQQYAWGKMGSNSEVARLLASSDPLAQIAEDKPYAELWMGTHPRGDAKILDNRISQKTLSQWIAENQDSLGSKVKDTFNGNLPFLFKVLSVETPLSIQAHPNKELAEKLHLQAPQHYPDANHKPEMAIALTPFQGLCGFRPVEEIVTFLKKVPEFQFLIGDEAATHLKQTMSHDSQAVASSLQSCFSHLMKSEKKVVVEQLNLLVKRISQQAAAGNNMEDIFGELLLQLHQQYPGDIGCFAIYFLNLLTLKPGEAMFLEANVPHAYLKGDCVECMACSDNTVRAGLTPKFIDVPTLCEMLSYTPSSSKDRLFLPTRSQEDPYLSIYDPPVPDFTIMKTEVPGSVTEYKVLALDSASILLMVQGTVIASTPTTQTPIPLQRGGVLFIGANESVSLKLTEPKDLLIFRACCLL
# Chain of UniProt Q96C57 (Q96C57 whole entry, one chain of several): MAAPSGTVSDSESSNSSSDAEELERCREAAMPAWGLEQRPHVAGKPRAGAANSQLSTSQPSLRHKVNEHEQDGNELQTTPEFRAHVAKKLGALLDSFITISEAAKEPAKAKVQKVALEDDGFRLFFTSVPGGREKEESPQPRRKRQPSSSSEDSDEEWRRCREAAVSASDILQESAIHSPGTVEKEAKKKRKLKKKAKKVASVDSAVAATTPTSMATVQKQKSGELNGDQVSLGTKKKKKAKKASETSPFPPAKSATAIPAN
# Chain of UniProt O43290 (O43290 whole entry): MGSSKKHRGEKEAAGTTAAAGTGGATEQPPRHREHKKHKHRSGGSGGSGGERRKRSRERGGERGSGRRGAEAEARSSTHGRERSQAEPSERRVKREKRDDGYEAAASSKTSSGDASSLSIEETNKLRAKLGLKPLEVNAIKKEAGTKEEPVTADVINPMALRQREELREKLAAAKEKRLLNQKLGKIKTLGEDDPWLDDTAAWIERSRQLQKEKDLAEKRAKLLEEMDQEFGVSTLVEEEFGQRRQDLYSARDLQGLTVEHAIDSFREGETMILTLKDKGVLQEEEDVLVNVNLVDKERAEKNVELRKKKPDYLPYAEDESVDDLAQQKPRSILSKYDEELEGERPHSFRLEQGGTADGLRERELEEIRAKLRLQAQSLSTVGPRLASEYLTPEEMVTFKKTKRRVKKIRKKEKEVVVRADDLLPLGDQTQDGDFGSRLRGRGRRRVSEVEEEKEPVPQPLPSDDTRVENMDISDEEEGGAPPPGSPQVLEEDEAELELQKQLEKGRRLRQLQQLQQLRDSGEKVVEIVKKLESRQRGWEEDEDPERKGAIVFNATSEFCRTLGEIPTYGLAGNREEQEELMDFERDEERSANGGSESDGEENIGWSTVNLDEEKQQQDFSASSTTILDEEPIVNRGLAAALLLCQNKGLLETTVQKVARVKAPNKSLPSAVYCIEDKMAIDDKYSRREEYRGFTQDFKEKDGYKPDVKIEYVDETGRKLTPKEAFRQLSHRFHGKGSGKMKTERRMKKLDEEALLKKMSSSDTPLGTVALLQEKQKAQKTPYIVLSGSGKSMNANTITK
# Chain of UniProt Q5ST30 (Q5ST30 whole entry, one chain of several): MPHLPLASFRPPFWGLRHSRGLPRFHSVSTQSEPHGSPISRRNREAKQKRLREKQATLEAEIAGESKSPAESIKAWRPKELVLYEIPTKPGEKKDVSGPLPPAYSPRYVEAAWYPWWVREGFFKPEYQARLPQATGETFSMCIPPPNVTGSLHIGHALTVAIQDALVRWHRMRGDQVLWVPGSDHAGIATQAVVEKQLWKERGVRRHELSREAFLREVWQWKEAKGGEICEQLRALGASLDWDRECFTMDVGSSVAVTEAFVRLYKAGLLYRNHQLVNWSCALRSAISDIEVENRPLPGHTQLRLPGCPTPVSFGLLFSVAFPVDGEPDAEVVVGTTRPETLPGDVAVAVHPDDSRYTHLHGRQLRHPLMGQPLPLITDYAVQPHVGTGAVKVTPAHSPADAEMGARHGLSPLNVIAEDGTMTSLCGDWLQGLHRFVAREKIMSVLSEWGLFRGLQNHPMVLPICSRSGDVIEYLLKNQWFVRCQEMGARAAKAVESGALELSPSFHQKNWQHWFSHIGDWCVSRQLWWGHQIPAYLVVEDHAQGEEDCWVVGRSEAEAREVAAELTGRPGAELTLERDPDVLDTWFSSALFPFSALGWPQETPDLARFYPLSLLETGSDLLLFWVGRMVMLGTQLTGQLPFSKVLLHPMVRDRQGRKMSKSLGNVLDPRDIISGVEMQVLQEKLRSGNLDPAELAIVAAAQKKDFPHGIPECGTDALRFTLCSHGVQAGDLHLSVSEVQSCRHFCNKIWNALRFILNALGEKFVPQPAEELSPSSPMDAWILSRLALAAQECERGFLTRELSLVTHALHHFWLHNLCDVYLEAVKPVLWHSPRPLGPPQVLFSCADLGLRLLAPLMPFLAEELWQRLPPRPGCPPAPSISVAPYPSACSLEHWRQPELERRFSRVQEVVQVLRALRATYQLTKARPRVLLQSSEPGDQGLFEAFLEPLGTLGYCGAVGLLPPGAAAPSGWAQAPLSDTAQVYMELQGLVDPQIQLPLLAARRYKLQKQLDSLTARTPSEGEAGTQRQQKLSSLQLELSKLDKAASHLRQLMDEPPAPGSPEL
# Chain of UniProt Q8WTS6 (Q8WTS6 whole entry, one chain of several): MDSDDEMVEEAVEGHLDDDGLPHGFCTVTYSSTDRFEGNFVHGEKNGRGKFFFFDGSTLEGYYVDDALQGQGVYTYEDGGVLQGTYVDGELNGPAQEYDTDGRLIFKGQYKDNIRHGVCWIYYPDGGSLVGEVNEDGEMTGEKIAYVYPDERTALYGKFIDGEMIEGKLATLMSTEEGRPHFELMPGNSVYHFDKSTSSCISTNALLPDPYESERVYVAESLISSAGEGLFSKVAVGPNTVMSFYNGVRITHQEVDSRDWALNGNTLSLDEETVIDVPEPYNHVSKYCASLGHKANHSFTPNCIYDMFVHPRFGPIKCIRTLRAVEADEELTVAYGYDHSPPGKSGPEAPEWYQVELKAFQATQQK
# Chain of UniProt O15116 (O15116 whole entry): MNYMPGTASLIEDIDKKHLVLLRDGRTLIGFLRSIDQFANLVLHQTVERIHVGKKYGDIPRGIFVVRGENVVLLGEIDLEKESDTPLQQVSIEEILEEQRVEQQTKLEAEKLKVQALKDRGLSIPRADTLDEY
Target,NP40-soluble protein abundance (concentration: 1mM),NP40-soluble protein abundance (concentration: 2mM),NP40-soluble protein abundance (concentration: 4mM),NP40-soluble protein abundance (concentration: 6mM),NP40-soluble protein abundance (concentration: 8mM),NP40-soluble protein abundance (concentration: 10mM)
D6RCD0|Q8NBQ5 (UniProt Q8NBQ5),0.995 ± 0.031,0.9738 ± 0.0077,1.01 ± 0.047,1.06 ± 0.079,1.04 ± 0.056,1.04 ± 0.064
E9PDF6|O43795|O43795-2 (UniProt O43795),2.06 ± 0.29,2.04 ± 0.2,2.31 ± 0.29,2.37 ± 0.28,2.45 ± 0.32,2.39 ± 0.27
F5H0R1|Q9H6E5 (UniProt Q9H6E5),0.994 ± 0.023,1.01 ± 0.039,1.02 ± 0.016,0.973 ± 0.032,0.983 ± 0.024,0.978 ± 0.025
J3KPH8|Q8WUI4|Q8WUI4-3|Q8WUI4-4|Q8WUI4-5|Q8WUI4-6|Q8WUI4-7|Q8WUI4-8 (UniProt Q8WUI4),0.979 ± 0.04,1 ± 0.027,1 ± 0.026,0.98 ± 0.024,0.998 ± 0.067,0.9557 ± 0.0038
K7EK07|P84243 (UniProt P84243+K7EK07),0.97 ± 0.11,1.01 ± 0.094,1.01 ± 0.084,1.08 ± 0.13,1.09 ± 0.15,1.16 ± 0.1
UniProt O43148|O43148-2,0.996 ± 0.013,1.01 ± 0.011,0.992 ± 0.017,0.992 ± 0.027,0.985 ± 0.029,1 ± 0.033
H3BPB8|P34949 (UniProt P34949),1.029 ± 0.0072,1.01 ± 0.039,1.02 ± 0.027,0.976 ± 0.029,1.01 ± 0.042,0.988 ± 0.048
B5MCS2|Q8WTS6 (UniProt Q8WTS6),0.93 ± 0.076,0.946 ± 0.039,0.946 ± 0.043,0.954 ± 0.032,0.957 ± 0.022,0.936 ± 0.042
E5RFJ1|Q96MF7 (UniProt Q96MF7),1.01 ± 0.028,1.03 ± 0.06,1.02 ± 0.035,0.957 ± 0.033,0.989 ± 0.022,0.9706 ± 0.0092
CCNT1 (UniProt O60563),1.1 ± 0.051,1.19 ± 0.074,1.21 ± 0.064,1.25 ± 0.12,1.31 ± 0.11,1.4 ± 0.14
A0A0A0MSY9|Q92800|Q92800-2|Q92800-3|Q92800-4|Q92800-5 (UniProt Q92800),0.978 ± 0.017,0.97 ± 0.022,0.9794 ± 0.0047,0.994 ± 0.016,0.999 ± 0.019,1.001 ± 0.0058
B0QXZ5|O96015 (UniProt O96015),1 ± 0.02,1.01 ± 0.047,0.983 ± 0.018,0.998 ± 0.021,0.996 ± 0.019,0.9826 ± 0.0082
A0A0A0MQS0|A8MW92|F8W9L8|A8MW92-4 (UniProt A8MW92),0.995 ± 0.044,1.11 ± 0.088,1.1 ± 0.041,1.15 ± 0.036,1.17 ± 0.081,1.26 ± 0.019
H3BRF9|Q96K21|Q96K21-3 (UniProt Q96K21),0.998 ± 0.015,1.03 ± 0.05,1.02 ± 0.049,0.979 ± 0.02,0.959 ± 0.028,0.997 ± 0.044
D6REA0|O75879 (UniProt O75879),0.962 ± 0.026,0.9665 ± 0.0091,0.968 ± 0.036,1.03 ± 0.028,0.986 ± 0.038,1.003 ± 0.0032
F8VU39|J3KPG5|Q9UIF9|Q9UIF9-2|Q9UIF9-3 (UniProt Q9UIF9),1 ± 0.015,0.9926 ± 0.0061,1.023 ± 0.0073,1.02 ± 0.039,1.01 ± 0.014,1.03 ± 0.037
G3V5N8|Q9HBF4|Q9HBF4-3 (UniProt Q9HBF4),0.991 ± 0.012,0.986 ± 0.035,0.987 ± 0.054,0.96 ± 0.021,0.968 ± 0.0098,0.938 ± 0.047
I3L4X7|Q13227|Q13227-2 (UniProt Q13227),0.982 ± 0.029,1.03 ± 0.059,1.02 ± 0.064,1.08 ± 0.067,1.05 ± 0.019,1.1 ± 0.019
G3XAG1|Q96ME7|Q96ME7-3 (UniProt Q96ME7),1.04 ± 0.064,1.03 ± 0.1,1.17 ± 0.086,1.39 ± 0.083,1.52 ± 0.039,1.64 ± 0.1
C9JEJ2|H7BZN1|P49585|C9J050 (UniProt P49585),1.01 ± 0.028,1.02 ± 0.022,1.02 ± 0.015,0.993 ± 0.027,1 ± 0.02,0.996 ± 0.01
J3KQH6|P78364 (UniProt P78364),1.01 ± 0.067,1.01 ± 0.02,1.01 ± 0.018,1.04 ± 0.047,1.03 ± 0.025,1.05 ± 0.032
A0A0A0MTG1|A0A0G2JIA5|A0A140T8Y0|A0A140TA35|A0A140TA36|A0A140TA40|A0A140TA45|Q5ST30|Q5ST30-4|A0A0G2JL52|B4E0K6|B7ZL25 (UniProt Q5ST30),1 ± 0.017,0.992 ± 0.051,0.992 ± 0.02,0.98 ± 0.034,0.979 ± 0.022,0.969 ± 0.04
UniProt O60504-2|O60504,1.03 ± 0.013,0.999 ± 0.018,1.04 ± 0.018,1.03 ± 0.029,1.02 ± 0.029,1.02 ± 0.025
LSM1 (UniProt O15116),0.913 ± 0.018,0.961 ± 0.041,0.921 ± 0.0096,0.918 ± 0.023,0.907 ± 0.011,0.897 ± 0.024
F5H7W8|Q96C57 (UniProt Q96C57),1.17 ± 0.015,1.26 ± 0.088,1.25 ± 0.058,1.29 ± 0.047,1.34 ± 0.062,1.37 ± 0.12
UniProt O14523|O14523-2,0.973 ± 0.015,0.988 ± 0.013,0.985 ± 0.037,0.968 ± 0.027,0.97 ± 0.047,1.01 ± 0.06
SART1 (UniProt O43290),1.07 ± 0.048,1.12 ± 0.054,1.11 ± 0.034,1.22 ± 0.089,1.26 ± 0.067,1.36 ± 0.081
F5GXC5|H3BUJ1|Q8TB96 (UniProt Q8TB96),1.01 ± 0.017,1.02 ± 0.054,1.01 ± 0.037,1.008 ± 0.0079,1.01 ± 0.024,0.996 ± 0.023
J3KNF8|O43169 (UniProt O43169),1.15 ± 0.069,1.34 ± 0.33,1.1 ± 0.049,1.08 ± 0.047,1.03 ± 0.08,1.05 ± 0.054
UniProt A2RU67,0.9918 ± 0.004,1.03 ± 0.031,1.02 ± 0.021,1 ± 0.019,1 ± 0.017,1.03 ± 0.016
